# The supplement of paper PMC11732987, “Enantioselective OTUD7B fragment discovery through chemoproteomics screening and high-throughput optimisation” (Communications Chemistry, 2025)
# A number with no mark means an inactive call.
# Biological target: USP14 (UniProt P54578)
# Assay: log2 ratio of Biotin-Ahx-Ub-VS probe labelling (fragment/DMSO); higher = less target engagement (more negative = stronger competition), active = hit call of the paper (q ≤ 0.05, log2 ratio ≤ -1)
# Details: compound concentration: 200 uM; treatment time: 3 h
# Description: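 Competitive ABPP in HEK293T cell lysate. Lysates were treated with each chloroacetamide fragment at 200 µM for 3 h, then with Biotin-Ahx-Ub-VS (0.5 µM, 1 h), NeutrAvidin-enriched and analysed by diaPASEF LC-MS/MS. Protein LFQ was median-normalised; average log2 ratio is fragment/DMSO from an unpaired t-test (n=3 treated, n=44 DMSO). Hits: q ≤ 0.05, log2 ratio ≤ -1, unique peptides ≥ 2.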
# USP14, sequence (P54578 whole entry, the tested form may be a part): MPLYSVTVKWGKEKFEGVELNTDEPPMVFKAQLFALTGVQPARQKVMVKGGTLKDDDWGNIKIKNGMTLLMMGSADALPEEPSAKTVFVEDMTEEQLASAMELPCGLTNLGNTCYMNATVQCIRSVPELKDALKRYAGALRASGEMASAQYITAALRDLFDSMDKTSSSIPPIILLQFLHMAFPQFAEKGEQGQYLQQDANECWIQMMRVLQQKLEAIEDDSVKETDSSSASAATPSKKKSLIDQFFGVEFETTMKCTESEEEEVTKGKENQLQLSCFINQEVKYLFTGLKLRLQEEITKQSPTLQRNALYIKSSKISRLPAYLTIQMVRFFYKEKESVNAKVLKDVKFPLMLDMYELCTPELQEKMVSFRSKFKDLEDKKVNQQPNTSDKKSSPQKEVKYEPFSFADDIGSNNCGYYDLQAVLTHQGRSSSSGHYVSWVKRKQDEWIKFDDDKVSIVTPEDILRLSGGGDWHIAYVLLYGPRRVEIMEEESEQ
row,Structure (SMILES),log2 ratio of Biotin-Ahx-Ub-VS probe labelling
1,O=C(CCl)NCC1(c2ccccc2)CC1,0.0125
2,Cc1nc(CC2CCN(C(=O)CCl)CC2)no1,-0.561
3,Cc1noc(C)c1CNC(=O)CCl,-0.561
4,O=C(CCl)N1CCCCC12CCOCC2,-0.559
5,Cc1cnc2[nH]cc(CCNC(=O)CCl)c2c1,-0.111
6,CCCn1nccc1NC(=O)CCl,-0.663
7,Cl.Cn1ncc2c1CCCC2NC(=O)CCl (stereo not given),-0.227
8,O=C(CCl)Nc1cccc(NC(=O)c2ccccc2)c1,0.235
9,CC1Cc2ccccc2N1C(=O)CCl (stereo not given),-0.771
10,O=C(CCl)NC1CCN(C(=O)C2CCCCC2)CC1,-0.0275
11,O=C(CCl)N1CCOC(c2cccc(F)c2)C1 (stereo not given),-0.3
12,NS(=O)(=O)c1ccc(Cl)c(NC(=O)CCl)c1,-0.356
13,NC(=O)C1CCCN(C(=O)CCl)C1 (stereo not given),-0.153
14,NC(=O)C1CCCCN1C(=O)CCl (stereo not given),-0.15
15,O=C(CCl)Nc1cc(Cl)ccc1C(=O)O,0.0912
16,CC(NC(=O)CCl)c1ccc2[nH]ncc2c1 (stereo not given),-0.802
17,O=C(CCl)N1CCN(c2nc3ccccc3o2)CC1,-0.836
18,O=C(CCl)NC1CCS(=O)(=O)c2ccccc21 (stereo not given),-0.152
19,Cc1nc(-c2cccc(NC(=O)CCl)c2)cs1,-0.378
20,Cc1nc(CN2CCN(C(=O)CCl)CC2)cs1,-0.431

row,Structure (SMILES),log2 ratio of Biotin-Ahx-Ub-VS probe labelling
1,CCC(NC(=O)CCl)c1ccc(Cl)cc1 (stereo not given),-0.332
2,O=C(CCl)NCc1ccc(N2CCOCC2)nc1,-0.262
3,Cc1ccc(C)c(Oc2ccc(CNC(=O)CCl)cn2)c1.Cl,-0.371
4,CCC1c2ccsc2CCN1C(=O)CCl (stereo not given),-0.479
5,CS(=O)(=O)c1ccc(CNC(=O)CCl)cc1,-0.204
6,O=C(CCl)N1CCC(C(=O)N2CCCCCC2)CC1,-0.204
7,Cc1ccc(CC(CO)CNC(=O)CCl)cc1 (stereo not given),-0.262
8,Cc1conc1C1CN(C(=O)CCl)C1,-1.12 (active)
9,CS(=O)(=O)c1ccc(NC(=O)CCl)cc1,0.0136
10,O=C(CCl)NCCc1ccc2c(c1)OCCO2,-0.579
11,Cl.O=C(CCl)N1CCCC(c2ncc[nH]2)C1 (stereo not given),-0.141
12,CN(Cc1nc2ccccc2[nH]1)C(=O)CCl.Cl,0.0145
13,Cc1cccc(N2CCC(NC(=O)CCl)C2=O)c1 (stereo not given),-0.345
14,O=C(CCl)N1CCc2sccc2C1,-0.619
15,O=C(CCl)NCCC1=CCCCC1,0.0195
16,CC(NC(=O)CCl)c1cccc2ccccc12 (stereo not given),-0.209
17,O=C(CCl)N1CCOC(CCc2ccccc2)C1 (stereo not given),-0.562
18,CN(C)C(=O)c1ccc(NC(=O)CCl)cc1,-0.162
19,C[C@H]1CN(C(=O)CCl)CCN1C(=O)c1cnn(C)c1.Cl,-0.0358
20,Cl.O=C(CCl)NCc1ccnc(Oc2ccccc2F)c1,-0.153
